uPA generation: blocks generation of uPA at the cell surface | Potency, µM (doses to about 38.3 µM), for the others: at the highest dose activity change, negative = inhibition, most hits filed as inhibitors | cell surface uPA generation assay, qHTS | hit rate 0.31% among 330,000 | AID 540303; active means well fitted inhibition curve with a large enough effect; inconclusive means small, poorly fitted or top-dose-only effect; inactive means no such curve, though single readings can be large or run the other way; tested in mouse RAW 264.7 cells; further: on the % scale 0 is the no-effect control and ±100 the full control effect; nearly all actives have a fitted effect of over 55% in size
FLuc modulator: inhibits or activates purified firefly luciferase, miR-21 counter-screen; AID 588342; P08659; hit rate 6.9% among 360,000; purified FLuc, Km substrates, luminescence inhibition; Potency, µM (series often up to 57.5 µM), for inactives: at the top dose activity change, negative = inhibition, hits mostly inhibitors;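 further: plate controls were vehicle for no effect and reference inhibitor for full effect; nearly all actives have a fitted effect of over 55% in size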
Target sequence (P08659 whole entry, looked up): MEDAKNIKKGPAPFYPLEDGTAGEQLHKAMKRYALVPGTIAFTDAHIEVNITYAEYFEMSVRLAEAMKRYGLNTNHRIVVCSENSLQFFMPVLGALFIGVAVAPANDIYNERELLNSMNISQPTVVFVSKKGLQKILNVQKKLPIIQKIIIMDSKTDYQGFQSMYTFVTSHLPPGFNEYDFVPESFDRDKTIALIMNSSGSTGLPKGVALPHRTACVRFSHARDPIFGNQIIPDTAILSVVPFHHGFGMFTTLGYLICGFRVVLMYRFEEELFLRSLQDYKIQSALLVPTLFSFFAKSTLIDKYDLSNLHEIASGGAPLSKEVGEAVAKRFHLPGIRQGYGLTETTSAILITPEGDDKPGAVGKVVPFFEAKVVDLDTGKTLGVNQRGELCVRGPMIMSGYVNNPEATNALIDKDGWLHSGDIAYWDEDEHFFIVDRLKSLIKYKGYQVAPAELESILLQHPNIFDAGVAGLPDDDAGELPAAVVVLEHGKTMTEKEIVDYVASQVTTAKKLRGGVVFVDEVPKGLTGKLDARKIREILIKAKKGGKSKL
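Purified P. pyralis luciferase (10nM final) with 10uM D-luciferin and 10uM ATP (Km levels) in 50mM Tris acetate pH 7.5, 10mM Mg acetate, 0.01% Tween-20, 0.05% BSA; qHTS 6-point titration, ~60 µM downward; luminescence read.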
SMN2 splice enh: enhancers of SMN2 splice variant expression; HEK293 SMN2-luciferase splicing reporter, luminescence, 30-36 h; hit rate 2.8% among 210,000; Potency, µM (titrated, usually from 46.1 µM), for inactives: at the highest dose activity change, positive = activation, actives largely listed as activators; AID 1458; further: % of control where 0% means no effect; nearly all actives have a fitted effect of over 55% in size
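HEK293 cells carry an SMN2 minigene-luciferase reporter in which exon 7 inclusion puts luciferase in frame. Cells were seeded at 2000 cells/well, attached for 10-12 hours, then exposed to compounds for 30-36 hours at 37C before ONE-Glo luminescence.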
ELG1 genotox: genotoxicity induction in ELG1-luciferase HEK293T cells; hit rate 1.3% among 330,000; AID 504466; HEK293T ELG1-luciferase reporter, luminescence, 16 h; Potency, µM (highest dose often 46 µM), for the others: top-dose activity change, positive = activation, most hits filed as activators; further: % of control where 0% means no effect; nearly all actives have a fitted effect of over 60% in size
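HEK293T cells expressing luciferase-tagged ELG1 were treated with compound or DMSO for 16 hr at 37°C. Luciferase activity was then read after 30 min with ONE-Glo at room temperature; rising signal flags genetic stress.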
Rab9 prom act: Rab9 promoter activation | hit rate 2.8% among 320,000 | Potency, µM (doses to about 9.22 µM), for the others: at the highest dose activation, negative = inhibition, most hits filed as activators | Huh7 Rab9 promoter-luciferase reporter, luminescence, 24 h; further: % of control where 0% means no effect; nearly all actives have a fitted effect of over 60% in size
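Stable Rab9-luc Huh7, 1500 cells/well, 2 h settle; cmpd in DMSO, 24 h, 37 °C/5% CO2; luciferase reagent 10 min RT; luminescence.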
NPC1 promoter act: activates the NPC1 promoter | Huh7 NPC1 promoter luciferase reporter, 24 h | Potency, µM (series often up to 9.22 µM), for inactives: at the highest dose activation, actives largely listed as activators | hit rate 2.4% among 320,000 | AID 485313; further: % of control where 0% means no effect; nearly all actives have a fitted effect of over 60% in size
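Luminescence read-out of NPC1 promoter-driven luciferase in stably transfected Huh7 cells; compounds delivered in DMSO and left 24 h at 37C, 5% CO2, qHTS titration format.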
Starred values were filed as active, the others as inactive; ? = inconclusive; . = no result given; [ ] = dose if it differs, or a comment. Compounds with a hit are over-represented: about 7.3% of the library has one in this group of screens. Unless noted, the call rests on the fitted dose curve; in most records, active means well fitted curve in the direction sought with a large enough effect; inconclusive means small, poorly fitted or top-dose-only effect, or another doubt; inactive means no such curve, though single readings can be large; an effect the other way counts as inactive or inconclusive. Potency means the concentration at half of the fitted maximal effect.

SMILES | uPA generation | FLuc modulator | SMN2 splice enh | ELG1 genotox | Rab9 prom act | NPC1 promoter act
O=C(c1cc(-c2cccc(Cl)c2)on1)N1CCCCCC1 | 1.4% | 10.7µM* | . | 20.6µM* | 2.82µM* | 2.51µM*
Cc1cccc(C)c1OCC(=O)NCc1nnc(SCC(=O)NC2CCCCC2C)n1C (centres undefined) | . | 10.5% | 22.4µM* | 1.9% | 1.2% | -1.3%
N/C(=N\O)c1ccc(N2CCN(c3ncccc3C(F)(F)F)CC2)nc1 | -4.7% | 12µM* | . | ? | 2.51µM* | 2.24µM*
Cc1cc(N)ccc1-c1cc2ccccc2oc1=O | -1.4% | ? | . | 8.7% | 28.9% | 20.3%
CC(C)n1c(=O)n(CC(=O)NCC2CCCO2)c(=O)c2c3c(sc21)COC(C)(C)C3 (centres undefined) | 4.7% | 0.9% | . | 1.2% | 0.0% | -0.1%
CCCc1ccc(OCc2ccc(C(=O)O)o2)c(OC)c1 | -4.1% | 4.78µM* | 2.51µM* | ? | 0.316µM* | 0.447µM*
Cc1ccc(-c2csc(-c3nc(-c4ccc(Br)s4)cs3)n2)cc1 | . | -0.6% | -0.8% | . | . | .
COc1cccc(CNC(=O)c2cccc(NC(=O)C3=C(C)OCCS3)c2)c1 | 5.4% | ? | . | -5.7% | 6.2% | -1.6%
O=C(Nc1nnc(C2CCCO2)s1)c1cccs1 (centres undefined) | . | ? | 12.6µM* | ? | 15.1% | 28.9%
Cc1nn(-c2ccccc2)c(C)c1/C=N/NC(=O)c1ccc(F)cc1 | 14.2% | . | . | . | . | .
O=C(Nc1c(C(=O)N2CCN(c3ccccn3)CC2)oc2ccccc12)c1ccc([N+](=O)[O-])cc1 | 0.3% | 6.75µM* | . | -2.6%[9.26 µM] | 2.8% | 2.0%
COCc1cc(C)nc2sc(C(=O)Nc3ccccc3Br)c(N)c12 | -3.7% | 8.49µM* | . | 6.6% | 21.2% | 15.3%
CC(C)C(=O)Nc1ccc(C(=O)Nc2nnc(C(C)C)s2)cc1 | 12.6% | ? | . | 12.1% | ? | 23.3%
O=C(Cc1ccccc1)N/N=C/c1ccccc1F | . | -18.3% | 18.0% | 10.5% | -0.3% | 10.2%
CC1(C)CC(=O)c2c(oc3c(Cl)cc(NS(=O)(=O)c4ccc(Cl)cc4)cc23)C1 | . | -6.4% | -0.7% | . | . | .
C=CC[C@@H]1[C@H](O)CC[C@@]2(C)[C@H]1CC[C@@H]1[C@@H]2CC[C@]2(C)C([C@H](C)CCCC(C)C)CC[C@@H]12 (some centres undefined) | . | . | -12.2% | . | . | .
COc1ccc(C2Nc3ccccc3C(=O)N2c2ccccc2)cc1CN1CCOCC1 (centres undefined) | -2.0% | 2.5% | 24.7% | 5.6% | 22.7% | 11.9%
CN(C)c1ccc(/C=C/C(=O)c2ccccc2)cc1[N+](=O)[O-] | -1.4% | 1.2µM* | -108.2% | -0.1% | 2.51µM* | 3.55µM*
CCOc1ccc(NC(=O)Nc2ccc3nccnc3c2)cc1 | -1.5% | 19µM* | -22.1% | -11.6% | 4.9% | -0.3%
O=C(NC(=S)Nc1ccccc1[N+](=O)[O-])c1ccccc1 | -7.7% | ? | . | -7.3% | ? | ?
COc1ccc(C(=O)CC(=O)c2ccccc2)cc1 | -2.1% | . | . | . | . | .
CC1=C(C(=O)Nc2cccc(C(F)(F)F)c2)C(c2ccccn2)n2ncnc2N1 (centres undefined) | . | -1.9% | . | . | . | .
Cc1c(Cl)cccc1NC(=O)Cn1cc2c(n1)CCCC2 | . | -1.4% | -3.7% | . | . | .
O=C(NN=Cc1ccccc1Cl)c1cccc2ccccc12 | 5.2% | . | . | . | . | .
O=C(N/N=C/c1ccco1)c1ccncc1 | . | -5.0% | -8.7% | 4.6% | -3.4% | 1.2%
SMILES | uPA generation | FLuc modulator | SMN2 splice enh | ELG1 genotox | Rab9 prom act | NPC1 promoter act
Cc1csc(NC(=O)CSc2nnc(-c3ccccc3)o2)n1 | -5.8% | -4.4% | 11.2µM* | 5.01µM* | 2µM* | 3.16µM*
CC(=O)c1cccc(NC(=O)c2ccc3c(c2)OCO3)c1 | -3.3% | 26.9µM* | . | 15.8% | ? | ?
O=C(OCc1ccc(F)cc1)c1ccc2ccccc2n1 | 3.5% | 19µM* | 11.8% | 3.1% | -0.2% | 1.0%
CCN1C(=O)CC(N2CCN(c3ccc(C(=O)c4ccccc4)cc3)CC2)C1=O (centres undefined) | -7.1% | 19µM* | -13.6% | . | . | .
Fc1ccc(-n2nnc(-c3cnc4ccccc4c3)n2)cc1 | ? | 0.135µM* | . | 0.231µM* | 0.1µM* | ?
Cc1ccccc1N=C1Nc2ccccc2CS1 | -6.6% | 4.78µM* | 12.6µM* | ? | 0.631µM* | 1.41µM*
CC(=C/c1ccccc1)/C=N/NC(=O)CSc1nc(C)cc(C)n1 | -2.6% | -17.4% | -26.9% | -6.4% | -4.5% | -5.3%
O=C(c1cc(COc2ccc(F)c(F)c2)on1)N1CCSCC1 | -5.5% | 16.9µM* | . | ? | ? | ?
Cc1ccc(C(=O)NCC(=O)NCCCc2ccccc2)s1 | 1.6% | 3.1% | . | -0.1% | -0.1% | 0.6%
Fc1cccc(CSc2nc3ccncc3[nH]2)c1 | ? | ? | 11.2µM* | 15.7% | ? | 24.5%
O=C(c1cc2cc3ccc(Cl)cc3nc2o1)N1CCCCCC1 | 0.1% | 2.69µM* | . | ? | 3.55µM* | 2.51µM*
Fc1ccc(C2Nc3cccc4cccc(c34)N2)cc1 | 4.9% | ? | . | 3.5% | 22.2% | ?
COc1ccc(-c2ccc(CCC(=O)O)n2-c2ccccc2OC)cc1 | 2.24µM* | -1.8% | . | 9.9% | -0.1% | -6.6%
O=C(COC(=O)c1ccc(Cl)nc1)Nc1ccc2c(c1)CCC2 | 8.0% | . | . | 0.3% | . | .
CCCCn1cc(S(=O)(=O)c2ccc(C)cc2)c(=O)c2cc(F)c(N3CCCCC3)cc21 | . | -6.8% | . | . | . | .
COc1ccc(CC(=O)N(C)C2CCCCC2)cc1S(=O)(=O)N1CCOCC1 | 2.8% | -1.3% | 7.2% | 0.5% | -0.2% | 0.2%
COc1ccc2[nH]c(C(=O)N/N=C/c3ccc(O)cc3O)cc2c1 | ? | 10.7µM* | . | 15.3% | -1.7%[1.84 µM] | -36.2%
CCC(C)NC(=O)c1ccccc1NC(=O)C1CCN(S(=O)(=O)Cc2ccccc2)CC1 (centres undefined) | . | -8.3% | . | . | . | .
Cc1ccc(/C=C2\SC(=S)N(CC3CCCO3)C2=O)o1 (centres undefined) | 1.5% | 21.3µM* | . | 4.4% | ? | 16.7%
O=C(COC(=O)Cc1ccccc1F)Nc1ccc2c(c1)OCCO2 | -3.8% | 16.9µM* | 7.4% | -1.6% | -0.7% | 0.8%

Source: PubChem BioAssay (National Center for Advancing Translational Sciences (NCATS))
